Test [1] can be described thus: small molecules captured by biotinylated probe aFSTL3 – biochemical, small-molecule microarray, fluorescence 635/667, stem cell growth factor project, primary screen (AID 1064).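 Note: measures binding of the biotinylated anti-FSTL3 antibody to printed compounds.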 Particulars: higher = more signal.
Test [2] can be described thus: binders from COS7 lysate, DM2A8 probe, primary screen, torsin A project, cell lysate, small-molecule microarray, fluorescence 635/667 (AID 1065). The note with it: higher = more signal, COS7 lysate expressing mutant human TOR1A.
Test [3] can be described thus: small molecules captured by biotinylated probe aFGF2 – biochemical, small-molecule microarray, fluorescence 635/667, stem cell growth factor project, primary screen (AID 1067).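 Note: measures binding of biotinylated aFGF2 protein to printed compounds on slides; z-score merges feature fluorescence and signal-to-noise across triplicate slides.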 Particulars: higher = more signal.
Test [4] in a line: small molecules captured by biotinylated probe aFGF10 – biochemical, small-molecule microarray, fluorescence 635/667, stem cell growth factor project, primary screen (AID 1071).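 Note: score merges 667 nm spot intensity and signal to noise from triplicate slides.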 Particulars: higher = more signal.
The target of test [5] is Neurogenic locus notch homolog protein 2 (Homo sapiens) (UniProt Q04721). Briefly: small molecules binding Notch2 protein – biochemical, small-molecule microarray, 635 nm fluorescence, stem cell growth factors, primary screen (AID 1073). The note with it: higher = more signal.
Test [6] addresses Pro-neuregulin-1, membrane-bound isoform (Homo sapiens) (UniProt Q02297). Put plainly: small molecules binding neuregulin-1 protein – biochemical, small-molecule microarray, fluorescence 635/667, psychiatric disease protein project, primary screen (AID 1075).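 Note: score combines 667 nm spot fluorescence with signal to noise.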 The note with it: NRG1 binding, 635 nm fluorescence, higher = more signal.
Test [7] relates to Neuregulin-1 EGF-like domain. Briefly: small molecules binding NRG1 EGF domain – biochemical, small-molecule microarray, 635 nm fluorescence, primary screen (AID 1081).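 Note: binding of the protein to compounds printed on small-molecule microarray slides.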 The note with it: higher = more signal.
Test [8] in a line: FRG1 expression reporter modulators in myotubes – cell-based, C2C12 myotubes, firefly/Renilla luciferase, luminescence, FRG1 inhibition for FSHD, primary screen (AID 1084). The note with it: FRG1 promoter luciferase, higher = more signal, called active from +8 up or from −8 down.
The nature of test [9]: small molecules captured by biotinylated probe aFST – biochemical, small-molecule microarray, fluorescence 635/667, stem cell growth factor project, primary screen (AID 1086).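 Note: score merges 667 nm fluorescence with signal-to-noise of each printed compound spot.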 Particulars: higher = more signal.
The nature of test [10]: binders of probe aHhip on microarray, primary screen, stem cell growth factor project, biochemical, small-molecule microarray, fluorescence 635/667 (AID 1087).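 Note: score merges spot fluorescence at 667nm with spot signal to noise ratio.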 Particulars: higher = more signal.
Test [11] relates to PRMT1 (protein arginine N-methyltransferase 1). Briefly: small molecules binding arginine methyltransferase PRMT1 – biochemical, small-molecule microarray, 635 nm fluorescence, primary screen (AID 1088).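 Note: binding of Prmt1 protein to compounds spotted on small-molecule microarray slides.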 The note with it: higher = more signal.
Test [12] is described as follows: growth effects on S. cerevisiae YJM789 – YJM789 clinical isolate, OD600, 24 h, basal, primary screen (AID 1089).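 Note: growth of clinical yeast isolate S. cerevisiae YJM 789 seeded 1000 cells per well; test concentration not given here.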 The note with it: higher = more signal, called active from +8 up or from −8 down.
Test [13] is described as follows: S. pombe growth modifiers, basal conditions – strain 972, OD600, 24 h, no modulator, primary screen (AID 1090).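 Note: basal condition with compound alone and no growth modifier present; test concentration not given here.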 The note with it: S. pombe 972 growth, higher = more signal, called active from +8 up or from −8 down.
Test [14] can be described thus: budding yeast growth modifiers under rapamycin – strain BY4716, OD600, 96 h, primary screen (AID 1091). Note: test concentration not given here. Particulars: S. cerevisiae BY4716 + rapamycin, higher = more signal, called active from +8 up or from −8 down.
Test [15] concerns the target Torsin-1A-interacting protein 2 (Homo sapiens) (UniProt Q8NFQ8). Briefly: small molecules binding lysate-expressed LULL1 – cell lysate, human LULL1 lysate, 635/667 nm fluorescence, primary screen (AID 1092).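 Note: probe is lysate of COS7 cells overexpressing human LULL1; score merges per-feature 667 nm fluorescence with signal-to-noise.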 The note with it: small-molecule microarray, hLULL1 lysate binding, 635 nm fluorescence; higher = more signal.
Test [16] is described as follows: optical density change of DRC41 E. coli – strain DRC41, OD650, 24 h, E. coli filamentation project, primary screen (AID 1093).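 Note: MC1000 strain lacking acrAB efflux and sulA so SOS filamentation is blocked; test concentration not given here.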 Particulars: E. coli DRC41 growth, higher = more signal, called active from +8 up or from −8 down.
The nature of test [17]: probe aLefty2 binding to arrayed compounds – biochemical, biotinylated probe, 635/667 nm fluorescence, primary screen (AID 1094).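 Note: score merges spot fluorescence near 667 nm with spot signal-to-noise ratio.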 Particulars: small-molecule microarray, higher = more signal.
Test [18] relates to Noggin (protein binding on small-molecule microarray). Briefly: small molecules binding Noggin protein – biochemical, 635/667 nm fluorescence, primary screen (AID 1095).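 Note: score merges 667 nm feature fluorescence with signal to noise over triplicate slides.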 The note with it: 635 nm fluorescence, higher = more signal.
Test [19] concerns the target Neurogenic locus notch homolog protein 3 (Homo sapiens) (UniProt Q9UM47). Put plainly: small molecules binding NOTCH3 protein – biochemical, 635/667 nm fluorescence, primary screen (AID 1096). Particulars: small-molecule microarray, 635 nm fluorescence, higher = more signal.
Test [20] can be described thus: probe aEGFR binding to arrayed compounds – biochemical, biotinylated probe, 635/667 nm fluorescence, primary screen (AID 1097).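 Note: probe is a biotinylated anti-EGFR antibody binding compounds printed on slides; score combines fluorescence near 667 nm and signal to noise of each spot.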 The note with it: small-molecule microarray, higher = more signal.

Active and inactive are the calls of the source.

For 5 compounds, composite z-score and z-score results are on record in PubChem BioAssay.

Chain of Torsin-1A-interacting protein 2 (Homo sapiens) (Q8NFQ8 whole entry, looked up): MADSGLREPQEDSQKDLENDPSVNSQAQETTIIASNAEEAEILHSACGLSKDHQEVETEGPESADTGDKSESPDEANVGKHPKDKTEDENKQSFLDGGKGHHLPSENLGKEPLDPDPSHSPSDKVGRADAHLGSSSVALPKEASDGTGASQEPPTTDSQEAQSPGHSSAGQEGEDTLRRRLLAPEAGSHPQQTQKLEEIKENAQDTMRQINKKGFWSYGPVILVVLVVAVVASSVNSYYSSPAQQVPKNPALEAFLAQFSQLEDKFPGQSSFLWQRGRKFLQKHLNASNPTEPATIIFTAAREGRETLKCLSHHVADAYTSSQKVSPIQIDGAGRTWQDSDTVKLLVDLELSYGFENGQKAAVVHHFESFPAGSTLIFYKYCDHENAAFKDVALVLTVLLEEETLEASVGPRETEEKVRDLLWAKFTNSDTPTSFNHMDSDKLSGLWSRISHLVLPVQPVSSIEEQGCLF
Chain of Pro-neuregulin-1, membrane-bound isoform (Homo sapiens) (Q02297 whole entry, looked up, the tested form may be a part, canonical isoform): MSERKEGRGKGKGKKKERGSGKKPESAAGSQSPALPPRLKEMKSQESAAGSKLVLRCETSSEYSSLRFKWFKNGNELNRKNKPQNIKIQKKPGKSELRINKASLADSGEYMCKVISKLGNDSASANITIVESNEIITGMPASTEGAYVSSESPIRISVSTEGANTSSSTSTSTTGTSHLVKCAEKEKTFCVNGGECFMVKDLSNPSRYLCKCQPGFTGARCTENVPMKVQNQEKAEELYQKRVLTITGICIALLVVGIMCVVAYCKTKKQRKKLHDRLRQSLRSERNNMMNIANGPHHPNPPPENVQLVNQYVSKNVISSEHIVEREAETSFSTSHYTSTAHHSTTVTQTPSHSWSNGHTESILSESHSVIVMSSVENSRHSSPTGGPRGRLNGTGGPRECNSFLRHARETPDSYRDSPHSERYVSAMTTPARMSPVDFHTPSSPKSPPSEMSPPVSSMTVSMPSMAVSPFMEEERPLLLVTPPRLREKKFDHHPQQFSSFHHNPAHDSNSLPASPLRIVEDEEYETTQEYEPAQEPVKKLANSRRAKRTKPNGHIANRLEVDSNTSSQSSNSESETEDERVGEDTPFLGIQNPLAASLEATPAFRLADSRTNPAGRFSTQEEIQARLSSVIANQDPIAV
Chain of Neurogenic locus notch homolog protein 3 (Homo sapiens) (Q9UM47 whole entry, looked up): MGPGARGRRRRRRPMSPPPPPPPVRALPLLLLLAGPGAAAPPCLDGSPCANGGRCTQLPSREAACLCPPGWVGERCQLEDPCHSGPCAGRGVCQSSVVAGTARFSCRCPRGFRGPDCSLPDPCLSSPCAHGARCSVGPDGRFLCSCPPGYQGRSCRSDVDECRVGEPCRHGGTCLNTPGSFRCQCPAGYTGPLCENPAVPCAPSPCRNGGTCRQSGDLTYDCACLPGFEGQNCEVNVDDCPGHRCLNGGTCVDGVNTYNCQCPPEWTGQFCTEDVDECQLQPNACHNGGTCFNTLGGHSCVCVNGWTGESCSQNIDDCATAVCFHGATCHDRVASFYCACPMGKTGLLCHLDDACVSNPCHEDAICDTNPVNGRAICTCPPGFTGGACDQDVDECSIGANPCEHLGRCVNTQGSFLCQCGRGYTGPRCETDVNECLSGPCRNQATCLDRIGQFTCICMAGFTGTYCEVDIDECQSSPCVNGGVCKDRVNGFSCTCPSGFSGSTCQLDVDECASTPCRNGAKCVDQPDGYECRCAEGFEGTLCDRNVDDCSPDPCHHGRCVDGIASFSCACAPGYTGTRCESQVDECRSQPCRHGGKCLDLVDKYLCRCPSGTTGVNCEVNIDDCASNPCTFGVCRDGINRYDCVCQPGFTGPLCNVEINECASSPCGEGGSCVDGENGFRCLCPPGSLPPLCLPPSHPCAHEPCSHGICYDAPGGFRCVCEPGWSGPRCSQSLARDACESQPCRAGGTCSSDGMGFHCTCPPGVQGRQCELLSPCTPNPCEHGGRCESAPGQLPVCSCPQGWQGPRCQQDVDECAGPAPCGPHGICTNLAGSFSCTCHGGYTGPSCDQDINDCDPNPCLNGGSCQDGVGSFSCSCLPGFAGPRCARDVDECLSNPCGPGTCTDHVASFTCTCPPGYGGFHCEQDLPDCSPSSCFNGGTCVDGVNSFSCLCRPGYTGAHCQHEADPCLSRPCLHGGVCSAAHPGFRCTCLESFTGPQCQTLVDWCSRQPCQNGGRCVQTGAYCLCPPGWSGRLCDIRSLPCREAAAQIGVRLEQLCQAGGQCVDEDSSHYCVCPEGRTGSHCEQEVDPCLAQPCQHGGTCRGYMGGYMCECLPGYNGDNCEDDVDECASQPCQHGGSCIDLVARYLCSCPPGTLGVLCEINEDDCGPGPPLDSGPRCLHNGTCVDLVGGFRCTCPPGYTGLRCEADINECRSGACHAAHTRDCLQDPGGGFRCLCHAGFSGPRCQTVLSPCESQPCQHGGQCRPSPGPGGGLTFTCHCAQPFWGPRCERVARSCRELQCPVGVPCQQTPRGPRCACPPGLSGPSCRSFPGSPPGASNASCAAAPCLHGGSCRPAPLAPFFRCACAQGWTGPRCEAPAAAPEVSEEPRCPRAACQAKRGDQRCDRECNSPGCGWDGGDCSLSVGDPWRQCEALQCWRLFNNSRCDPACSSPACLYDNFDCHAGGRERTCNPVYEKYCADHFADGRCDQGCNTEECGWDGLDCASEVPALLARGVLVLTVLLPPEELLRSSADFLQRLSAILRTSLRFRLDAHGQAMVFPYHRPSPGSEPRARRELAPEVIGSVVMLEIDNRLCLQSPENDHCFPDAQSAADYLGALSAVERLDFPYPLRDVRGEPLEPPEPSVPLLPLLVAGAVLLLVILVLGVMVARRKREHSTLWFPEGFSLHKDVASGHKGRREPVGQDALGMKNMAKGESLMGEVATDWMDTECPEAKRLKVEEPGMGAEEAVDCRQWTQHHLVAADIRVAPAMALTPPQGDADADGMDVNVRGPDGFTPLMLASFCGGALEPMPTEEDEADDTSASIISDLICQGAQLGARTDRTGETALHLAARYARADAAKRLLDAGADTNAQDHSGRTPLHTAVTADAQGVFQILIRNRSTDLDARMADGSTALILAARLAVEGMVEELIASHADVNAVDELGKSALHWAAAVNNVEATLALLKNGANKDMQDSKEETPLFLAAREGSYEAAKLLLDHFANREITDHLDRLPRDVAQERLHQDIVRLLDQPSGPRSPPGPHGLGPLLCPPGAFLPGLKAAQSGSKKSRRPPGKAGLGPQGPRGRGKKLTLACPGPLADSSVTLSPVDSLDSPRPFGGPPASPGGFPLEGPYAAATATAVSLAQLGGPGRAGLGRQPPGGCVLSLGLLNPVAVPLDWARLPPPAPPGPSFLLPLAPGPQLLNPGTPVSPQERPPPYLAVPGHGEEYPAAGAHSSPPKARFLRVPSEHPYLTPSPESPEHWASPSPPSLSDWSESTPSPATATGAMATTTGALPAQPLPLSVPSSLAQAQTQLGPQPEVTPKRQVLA

On to `CC(C)CNC(=O)[C@@H]1c2ccccc2C(=O)N(Cc2cc(C(F)(F)F)cc(C(F)(F)F)c2)[C@H]1c1ccc(CO)cc1`, for which the composite z-score is 0.491 in test [1]; -0.249 in test [2]; 0.071 in test [3]; -0.365 in test [4]; -0.744 in test [5]; -0.27 in test [6]. In addition, the composite z-score amounted to 0.401 in test [7]; 0.0438 in test [9]; 0.224 in test [10]; 0.457 in [11]; 0.557 in test [15]; 0.104 in test [17]. Moreover, the figures for the composite z-score in test [18], in test [19] and in [20] were -0.96, -0.977 and -0.0682, respectively. Also, the z-score in [8] is 0.53 (inactive); in test [12], 0.976 (inactive); in [13], -0.989 (inactive); in test [14], -0.706 (inactive); in test [16], -0.381 (inactive).
Consider `CC(C)CNC(=O)[C@@]1(c2ccc([N+](=O)[O-])cc2)CC(=O)N(CC23CC4CC(CC(C4)C2)C3)[C@@H]1c1ccc(CO)cc1I`, for which the composite z-score was 0.483 in test [1]; 0.699 in test [2]; -0.0226 in test [3]; 0.26 in test [4]; 1.34 in test [5]; 0.168 in [6]. In addition, the composite z-score in test [7] was 1.29; in [9], 0.283; in [10], -0.0994; in test [11], 1.54; in test [15], 3.06; in test [17], -0.0144. Besides, the results for the composite z-score in [18], in [19] and in [20] were 1.3, 1.09 and -0.0088, respectively. The z-score in test [8] was -1.52 (inactive); in test [12], 0.951 (inactive); in [13], 0.864 (inactive); in test [14], 3.26 (inactive); in test [16], -0.569 (inactive).
As for `CCCN1C(=O)[C@@]2(CCC(=O)OC(C)(C)C)N=C(c3ccc(OCCCO)cc3)O[C@H]2c2ccccc21`, the composite z-score in test [1] was -0.0952; in [2], 0.108; in test [3] it was -0.0243; in test [4], 0.102; in test [5], 0.312; in test [6] it was 0.0163. Also, the composite z-score in test [7] was 0.959; in [9] it was 0.0225; in [10] it was -0.191; in [11], 1.56; in test [15], 2.64; in test [17], 0.0272. Moreover, the composite z-score was 1.82 in test [18], 0.518 in test [19] and -0.0371 in test [20]. For the same compound, the z-score is -1.22 (inactive) in test [8]; -1.25 (inactive) in [12]; -1.19 (inactive) in test [13]; 1.51 (inactive) in test [14]; 1.2 (inactive) in [16].
Take `O=C1N(CCS(=O)(=O)c2ccccc2)Cc2ccccc2[C@H]2OC(c3ccc(OCCCO)cc3)=N[C@@]12CCS(=O)(=O)c1ccccc1`: the composite z-score in test [1] amounted to 1.11; in test [2] it was 0.994; in test [3], 0.145; in test [4], 0.784; in [5], 1.37; in test [6] it was 1.62. The composite z-score was 1.36 in [7]; 0.593 in [9]; -0.189 in [10]; 1.57 in test [11]; 3.01 in test [15]; 0.417 in test [17]. Besides, the values for the composite z-score in test [18], in test [19] and in test [20] were 0.894, 1.06 and 0.162, respectively. Moreover, the z-score was -2.53 (inactive) in test [8]; 1.91 (inactive) in test [12]; 1.62 (inactive) in test [13]; 8.55 (active) in test [14]; -0.409 (inactive) in [16].
Turning to `O=C1O[C@@H](c2ccccc2)[C@@H](c2ccccc2)N2[C@@H](c3ccc(OCCO)cc3)[C@]3(C(=O)Nc4ccc(C#CC5=CCCCC5)cc43)[C@@H](C(=O)O)[C@H]12`, the composite z-score in test [1] is 0.44; in [2] it was 0.681; in [3], -0.0158; in test [4] it was 0.506; in test [5], 1.48; in test [6] it was 1.59. Further, the composite z-score came out at 1.12 in test [7]; 0.492 in [9]; 0.0274 in test [10]; 1.5 in [11]; 1.96 in test [15]; 0.0919 in test [17]. Besides, the values for the composite z-score in test [18], in [19] and in test [20] were 0.107, 0.793 and 0.0061, respectively. Also, the z-score in [8] is 0.82 (inactive); in test [12], 1.73 (inactive); in test [13] it was 1.22 (inactive); in test [14], -0.188 (inactive); in test [16], 0.112 (inactive).
